# According to PubChem BioAssay (NCATS):
# Inconclusive results are not listed. Calls of active or inactive are those of the source. The call rests on the fitted dose curve; in most records, active means well fitted inhibition curve with a large enough effect; inconclusive means small, poorly fitted or top-dose-only effect; inactive means no such curve, though single readings can be large or run the other way.
# Target: Protein phosphatase 1D (Homo sapiens) (UniProt O15297)
# Experiment: RapidFire Mass Spectrometry qHTS Assay for Modulators of WT P53-Induced Phosphatase 1 (WIP1) (AID 1347424)
# Conditions: WIP1 dephosphorylation of phosphopeptide, RapidFire MS; series mostly up to 63 µM; activity change, negative = inhibition: at the top concentration
# Text: Assay Provider (PI): Nathan Coussens Ph. D.
# National Center for Advancing Translational Sciences (NCATS), Rockville, MD
# National Institute of Health (NIH), Bethesda, Maryland
# WT P53-Induced Phosphatase 1 (WIP1) is a member of the magnesium-dependent serine/threonine protein phosphatase (PPM) family and is induced by P53 in response to DNA damage. In several human cancers, the WIP1 protein is overexpressed, which is generally associated with a worse prognosis. Although WIP1 is an attractive therapeutic target, no potent, selective, and bioactive small-molecule modulator with favorable pharmacokinetics has been reported. Phosphatase enzymes are among the most challenging targets for small molecules because of the difficulty of achieving both modulator selectivity and bioavailability. Another major obstacle has been the availability of robust and physiologically relevant phosphatase assays that are suitable for high-throughput screening.
# Here, we describe two orthogonal biochemical WIP1 activity assays that utilize phosphopeptides from native WIP1 substrates. We optimized a RapidFire MS assay to quantify the enzymatically dephosphorylated peptide reaction product in a 384-well format. Additionally, a redshifted Rhodamine-PBP fluorescence assay was optimized in a 1,536-well format to enable real-time WIP1 activity measurements through the detection of the orthogonal reaction product, Pi. We validated these two optimized assays by quantitative high-throughput screening against the National Center for Advancing Translational Sciences (NCATS) Pharmaceutical Collection and used secondary assays to confirm and evaluate inhibitors identified in the primary screen.
# SEQUENCE No. (e.g., 1, 2, 3, etc.); […] (e.g., Cells, Incubation, Reagent, etc.); VALUE; DESCRIPTION
# 1; Reagent; 50 uL; dispensed assay buffer: 0.1% formic acid in water (10 uL : 40 uL) solution in column 1
# 3; Library Compounds; 63 nL; library compounds in DMSO, columns 3-24
# 4; Control Compounds; 63 nL; DMSO in wells I-P, columns 1-2, GSK830371 (10 uM, final) in wells A-H, column 2
# 5; Time; 1 hr; incubation
# 6; Substrate; 2 uL; VEPPL-pS-QETFS (10 uM) in assay buffer, column 2-24
# 7; Time; 5 min; incubation
# 8; Reagent; 2 uL; 0.5% formic acid in water, columns 2-24
# 9; Reagent; 38 uL; VEPPL-S-QETF*S in 0.1% formic acid, columns 2-24
# 10; Detection; mass spec; RapidFire mass spectrometry
# NOTES (numbers refer to sequence above)
# 1, 2, 6; dispensed reagent in White Nunc 384-well PP microplates (264573); assay buffer: 50 mM Tris-HCl pH 7.5, 30 mM MgCl2, 1 mM TCEP, 0.1 mM EGTA, 75 ug/mL BSA.
# 2, 6, 8, 9; Dispensed with BioRaptr (Beckman Coulter)
# 2, 6, 9; Final concentrations: 10 nM WIP1; 2 uM VEPPL-pS-QETFS; 1 uM VEFFL-S-QETF*S
# 3 & 4; Kalypsys Pintool transfer (Wako USA), Tip wash sequence: water, DMSO, methanol, 20 sec vacuum dry.
# 5 & 7; incubation at room temperature
# 10; RapidFire mass spectrometry read using the Agilent RapidFire 360 (Clausse, 2019)
# Clausse V, et al. Physiologically relevant orthogonal assay for the discovery of small-molecule modulators of WIP1 […] in high-throughput screens. J Biol Chem. 2019, 294(46): 17654-17668. doi:10.1074/jbc.RA119.010201
# Potency means the concentration at half of the fitted maximal effect.
# Sequence of Protein phosphatase 1D (Homo sapiens) (O15297 whole entry, looked up): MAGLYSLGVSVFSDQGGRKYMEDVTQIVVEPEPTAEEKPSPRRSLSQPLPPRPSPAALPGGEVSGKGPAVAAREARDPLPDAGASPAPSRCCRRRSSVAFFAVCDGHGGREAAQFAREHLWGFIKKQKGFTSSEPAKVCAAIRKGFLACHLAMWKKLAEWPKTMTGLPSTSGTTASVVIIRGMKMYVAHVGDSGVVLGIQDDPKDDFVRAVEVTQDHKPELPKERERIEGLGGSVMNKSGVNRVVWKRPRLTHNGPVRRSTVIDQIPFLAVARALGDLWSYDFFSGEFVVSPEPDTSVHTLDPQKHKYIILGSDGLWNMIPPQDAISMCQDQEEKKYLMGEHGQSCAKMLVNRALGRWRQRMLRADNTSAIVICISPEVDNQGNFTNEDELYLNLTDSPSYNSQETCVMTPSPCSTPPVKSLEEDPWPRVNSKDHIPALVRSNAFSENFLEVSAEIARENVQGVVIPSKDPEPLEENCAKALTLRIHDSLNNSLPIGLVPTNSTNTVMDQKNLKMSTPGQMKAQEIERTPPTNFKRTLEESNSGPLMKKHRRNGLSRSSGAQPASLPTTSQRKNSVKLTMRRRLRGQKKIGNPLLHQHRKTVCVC
SMILES,"activity change, negative = inhibition",Potency
Cc1ccc(S(=O)(=O)N[C@@H](CCCCN)C(=O)CCl)cc1,-23.8% (inactive),
CC[C@@H](CO)NC(=O)[C@@H]1C=C2c3cccc4c3c(cn4C)C[C@H]2N(C)C1,-7.69% (inactive),
OCCOc1ccccc1,16.4% (inactive),
CCN(CC)CCN1C(=O)CN=C(c2ccccc2F)c2cc(Cl)ccc21,21.6% (inactive),
COC[C@@H](NC(C)=O)C(=O)NCc1ccccc1,17.5% (inactive),
CCCN1CCC[C@@H]2Cc3[nH]ncc3C[C@H]21,-3.17% (inactive),
COc1ccc2c(c1OC)CN1CCc3cc4c(cc3C1C2)OCO4 (stereo not given),9.93% (inactive),
O=c1oc2ccccc2c(O)c1C(CC(O)c1ccc(-c2ccc(Br)cc2)cc1)c1ccccc1 (stereo not given),,8.91 µM (active)
Oc1ccc(Cl)cc1Cc1ccccc1,-29.3% (inactive),
COc1ccccc1N1CCNCC1,-5.55% (inactive),
Clc1ccc(CCC(Cn2ccnc2)Sc2c(Cl)cccc2Cl)cc1 (stereo not given),54.3% (inactive),
C#CCN(C)[C@H](C)Cc1ccccc1,-1.89% (inactive),
N[C@@H]1C[C@H]1c1ccccc1,6.43% (inactive),
CCC(C(N)=O)N1CCCC1=O (stereo not given),-6.45% (inactive),
CCC(COC(=O)c1cc(OC)c(OC)c(OC)c1)(c1ccccc1)N(C)C (stereo not given),67% (inactive),
CC(C)NCC(O)c1ccccc1Cl (stereo not given),13.1% (inactive),
CCC(=O)C(CC(C)N(C)C)(c1ccccc1)c1ccccc1 (stereo not given),-8.83% [at 128 µM] (inactive),
O=C(NC(O)C(Cl)(Cl)Cl)NC(O)C(Cl)(Cl)Cl (stereo not given),-8.2% (inactive),
CCN(CC)CCOC(=O)C(O)(c1ccccc1)c1ccccc1,-1.11% (inactive),
C#CCOC(C(=O)OCCN(C)C)(c1ccccc1)c1ccccc1,14% (inactive),

SMILES,"activity change, negative = inhibition",Potency
CCCC1CCCCN1 (stereo not given),5.36% (inactive),
CC[N+](CC)(CC)CC,7.44% (inactive),
C=CCN1CC[C@]23c4c5ccc(O)c4O[C@H]2C(=O)CC[C@@]3(O)[C@H]1C5,-1.97% (inactive),
O=P1(NCCCl)OCCCN1CCCl (stereo not given),-0.91% (inactive),
C[C@]12CC[C@H]3[C@@H](CCC4=CC(=O)CC[C@@H]43)[C@@H]1CC[C@@H]2OC(=O)CCc1ccccc1,21.6% (inactive),
Cc1ccc2c(c1)C1CN(C)CCC1N2 (stereo not given),-5.78% [at 26.6 µM] (inactive),
Nc1ccncc1,-1.04% (inactive),
c1ccc(C2CC2)c(OCC2=NCCN2)c1,2.26% (inactive),
CC1NCCOC1c1ccccc1 (stereo not given),6.79% (inactive),
COc1ccc(C(=O)c2c(C)n(CCN3CCOCC3)c3ccccc23)cc1,53.6% (inactive),
NP(N)(=O)NC(=O)c1ccc(F)cc1,1.17% (inactive),
CCCC(C)(COC(N)=O)COC(=O)NC(C)C (stereo not given),-0.594% (inactive),
CC(C)(N)Cc1ccc(Cl)cc1,-12.9% (inactive),
C=C1C[C@@H]2[C@H](CC[C@]3(C)C(=O)CC[C@@H]23)[C@@]2(C)C=CC(=O)C=C12,-0.2% (inactive),
Clc1cccc(N2CCNCC2)c1,-4.79% (inactive),
CC(=O)[C@H]1CC[C@H]2[C@@H]3CC[C@H]4C[C@H](O)CC[C@]4(C)[C@H]3C(=O)C[C@]12C,6.09% (inactive),
O=c1[nH]c2ccccc2n1CCCN1CCC(n2c(=O)[nH]c3cc(Cl)ccc32)CC1,4.04% (inactive),
Cn1c(CCCC(=O)O)nc2cc(N(CCCl)CCCl)ccc21,-8.92% (inactive),
C=C1CC[C@@]2(O)[C@H]3Cc4ccc(O)c5c4[C@@]2(CCN3CC2CC2)[C@H]1O5,-3.78% (inactive),
C[C@]12CCC(=O)C(O)=C1CC[C@@H]1[C@@H]2CC[C@]2(C)C(=O)CC[C@@H]12,9.37% (inactive),
